Source: PubChem BioAssay (National Center for Advancing Translational Sciences (NCATS))
Only some compounds are listed: those with a hit (about 11% of all), similar ones and a draw of the others.
CBFb RUNX1 block – qHTS Assay for Compounds Blocking the Interaction Between CBF-beta and RUNX1 for the Treatment of Acute Myeloid Leukemia | Potency, µM (titrated, usually from 59.8 µM), for inactives: at the top dose activity, negative = inhibition, usual class: inhibitors | 230,000 tested, under 10 active | Runt-related transcription factor 1 (Homo sapiens) + Core-binding factor subunit beta … | AlphaScreen CBFb-His/RUNX1-biotin binding, biochemical; note: % of control where 0% means no effect
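CBF-beta (His) and RUNX1 (biotin), 30 nM each; 20 min preassociation; + compound, 15 min; + beads 50 ng each (Ni, streptavidin), 90 min; RT; AlphaScreen read.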
PNC assembly inh – High Content Assay for Compounds that inhibit the Assembly of the Perinucleolar Compartment. PC3M PTB-GFP, PNC prevalence imaging, 16 h; hits give low values. activity change (PNC), negative = inhibition, % at 10 µM. actives 3.1% (n = 140,000);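 active = readout at or below -70, meaning at least 70% loss of cells showing the perinucleolar compartment, a nuclear body marking cancer cells; inconclusive = readout between -30 and a set limit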;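 note: plate controls were DMSO wells for no effect and camptothecin positive control wells for full effect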
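PC3M cells stably expressing PTB-GFP, 750–1000 cells/well, treated 16 h at 37 °C with compound (23 nl of library stock), in duplicate. After paraformaldehyde fixation and Hoechst stain, imaged at 20x; PNC prevalence scored by image analysis.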
HTT cytoprotect – qHTS Multiplex Assay to Identify Dual Action Probes in a Cell Model of Huntington: Cytoprotection (ATP); PC12 HTT-Q103 induced, cytoprotection, ATP luminescence, 40 h; Potency, µM (series often up to 56.4 µM), for the others: cytoprotection (ATP increase), hits mostly activators; actives 0.14% (n = 230,000); AID 1471, 2008; note: potency is the fitted concentration of half-maximal effect; % of control where 0% means no effect; nearly all actives have a fitted effect of over 45% in size
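Rat PC12, Q103 Htt exon1-GFP fusion, ecdysone promoter; tebufenozide inducer 100 nM final; compound titration; qHTS, 1500 cells/well; ATPlite luminescent read.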
HTT aggregate – qHTS Multiplex Assay to Identify Dual Action Probes in a Cell Model of Huntington: Aggregate Formation (GFP); actives 1.1% (n = 220,000); Potency, µM (titrated, usually from 46.1 µM), inactives show at the top dose activity change, negative = inhibition, hits mostly inhibitors; PC12 HttQ103-GFP aggregates, Acumen cytometry, 40 h; AID 1688, 2009; note: potency is the fitted concentration of half-maximal effect; % is set by controls: 0 for no effect and ±100 for the full control effect; nearly all actives have a fitted effect of over 60% in size
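Ecdysone-promoter PC12 model expressing HTT exon 1 Q103 fused to GFP, induced by tebufenozide at 100 nM final. Compounds titrated; aggregates sized 1–25 µm scored on a 488 nm laser cytometer.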
HPGD block – qHTS Assay for Inhibitors of HPGD (15-Hydroxyprostaglandin Dehydrogenase). 15-hydroxyprostaglandin dehydrogenase [NAD(+)] (Homo sapiens), P15428. purified HPGD, NADH fluorescence kinetic, PGE2 substrate. Potency, µM, for the others: at the highest dose activity change, negative = inhibition, usual class: inhibitors. AID 894, 2007. actives 4.3% (n = 150,000); active = well fitted inhibition curve with a large enough effect, not every such curve was filed as active; inconclusive = small, poorly fitted or top-dose-only effect, or another doubt; inactive = no such curve, though single readings can be large or run the other way; note: potency is the fitted concentration of half-maximal effect; % is set by controls: 0 for no effect and ±100 for the full control effect
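20 nM HPGD preincubated 15 min at room temperature with compound in 50 mM Tris-HCl pH 8, 0.01% Tween 20. Started with 1 mM NAD+ and 30 uM prostaglandin E2; NADH fluorescence (360/450 nm) read 5 times over 30-s intervals, last minus first.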
ALDH1A1 inh – qHTS Assay for Inhibitors of Aldehyde Dehydrogenase 1 (ALDH1A1). Purified ALDH1A1, NADH fluorescence, propionaldehyde substrate. Potency, µM (doses to about 75.3 µM), for inactives: at the top dose activity, negative = inhibition, hits mostly inhibitors. actives 7.3% (n = 220,000). Aldehyde dehydrogenase 1A1 (Homo sapiens), P00352; active = well fitted inhibition curve with a large enough effect, not every such curve was filed as active; inconclusive = small, poorly fitted or top-dose-only effect, or another doubt; inactive = no such curve, though single readings can be large or run the other way;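 note: potency is the fitted concentration of half-maximal effect; plate controls were no enzyme wells and a reference inhibitor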
Target sequence (P00352 whole entry, looked up): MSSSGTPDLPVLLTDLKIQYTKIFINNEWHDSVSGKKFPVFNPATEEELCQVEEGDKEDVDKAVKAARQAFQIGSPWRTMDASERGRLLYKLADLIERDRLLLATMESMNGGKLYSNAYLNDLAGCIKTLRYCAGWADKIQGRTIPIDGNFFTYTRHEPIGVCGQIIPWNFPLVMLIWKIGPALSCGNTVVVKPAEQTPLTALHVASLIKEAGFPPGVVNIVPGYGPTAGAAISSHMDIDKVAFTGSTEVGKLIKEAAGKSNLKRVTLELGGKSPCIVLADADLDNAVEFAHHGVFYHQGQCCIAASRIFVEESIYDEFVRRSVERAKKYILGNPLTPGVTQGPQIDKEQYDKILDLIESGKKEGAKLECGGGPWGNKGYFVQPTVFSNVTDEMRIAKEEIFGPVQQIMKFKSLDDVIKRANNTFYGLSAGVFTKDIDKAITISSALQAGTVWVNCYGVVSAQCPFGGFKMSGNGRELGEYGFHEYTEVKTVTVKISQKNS
* = called active by the depositor; ? = inconclusive; nt = no result shown; [ ] = another dose, or the depositor's remark. Unless noted, calls come from the whole dose curve; as a rule, active = well fitted curve in the direction sought with a large enough effect; inconclusive = small, poorly fitted or top-dose-only effect, or another doubt; inactive = no such curve, though single readings can be large; an effect the other way counts as inactive or inconclusive.

SMILES	CBFb RUNX1 block	PNC assembly inh	HTT cytoprotect	HTT aggregate	HPGD block	ALDH1A1 inh
CC(C)CC1CC(=O)OC1(C)C(=O)CSc1nc2ccccc2s1 (stereo not drawn)	12%	10	-15%	3%	-17%	8.9µM*
O=C(/C=C/c1ccc(OC2CSC2)cc1)c1ccc(Cl)cc1	4%	78	20%[10 µM]	17%	-14%	0%
O=C(NCc1ccc(Cl)s1)c1cc(COc2c(F)cccc2F)on1	10%	nt	31%[10 µM]	10%[9.22 µM]	nt	6%
CC(NC(=O)Nc1ccc([N+](=O)[O-])cc1)C(c1ccccc1)N1CCOCC1 (stereo not drawn)	16%	nt	15%[10 µM]	-10%	nt	2.5µM*
C[C@@H](CNC1CCCCC1)OC(=O)c1ccccc1	-8%[21.7 µM]	nt	5%[40.3 µM]	-1%[20.6 µM]	-8%	1%[20.9 µM]
Cc1cc(OC(=O)c2ccccc2Br)cc(=O)n1C	1%	23	-11%	10%	13µM*	6%
CC(C)c1ccc(NC(=O)CCNS(=O)(=O)c2cccc3nonc23)cc1	2%	-100*	5%[10 µM]	-13%	-26%	25µM*
Clc1ccc(C(c2nnnn2C2CCCC2)N2CCSCC2)cc1 (stereo not drawn)	4%	15	4%[10 µM]	-3%	-3%	10%
Cc1ccc(/C=C/C(=O)NC2CCCCCCC2)o1	-13%	30	0%[10 µM]	?	3.5µM*	3.5µM*
CCC12CCCN3CCC4(C(=C(C(=O)OC)C1)Nc1ccccc14)C32 (stereo not drawn)	-2%	?	-9%	18%	-22%	20µM*
O=C(c1cc(-c2ccccc2)on1)N1CCc2ccccc2C1	0%	nt	nt	?	nt	5%
CCC(=O)OCCNc1cc(Sc2nc3ccccc3[nH]2)c2nonc2c1[N+](=O)[O-]	-2%	31	-39%[10 µM]	?	7.1µM*	-20%
CCn1c(SCC(=O)Nc2sc3c(c2C#N)CCCC3)nnc1-c1ccco1	10%	0	0%	2%	-5%	10%
CN1CCc2cc(Cl)c(O)cc2[C@H](c2ccccc2)C1	nt	nt	11%[1.9 µM]	nt	nt	nt
CCn1c(=O)c([N+](=O)[O-])c(NCCc2ccccc2)c2ccccc21	-3%	?	12%[10 µM]	?	16µM*	?
COc1cccc(Nc2ncc3nc(-c4cn(C)c5ccccc45)c(=O)n(C[C@H]4CCCO4)c3n2)c1	nt	nt	?	nt	nt	9%
Nc1nonc1-n1nnc(C(=O)c2ccccc2)c1-c1ccccc1	0%	?	-43%	-29%	-12%	2.8µM*
CSC(=NC#N)N1CCN(C(=NC#N)SC)CC1	-3%	nt	-5%	15%[9.22 µM]	nt	?
O=C(CSc1nnc(CN2CCOCC2)n1-c1ccccc1)Nc1ccc(Cl)cc1	-3%	132	-23%[10 µM]	14%	-10%	22µM*
O=C(NCCN1CCCCC1)c1ccc(-n2c(=O)c(=O)[nH]c3ccccc32)cc1	nt	nt	nt	nt	-8%	0%
S=C1N[C@H](c2ccccc2)N[C@H](c2ccccc2)S1	nt	nt	21%[10 µM]	nt	?	3.2µM*
COc1ccc(Cl)cc1NC(=O)CN(C(=O)c1ccco1)C1CCCCC1	-6%	34	0%	?	-16%	0.04µM*
O=C(O)C/C(=C\c1ccccc1)C(=O)O	nt	nt	2%[10 µM]	nt	-14%	4%[13.5 µM]
Cc1ccc2nc3c(cc(C#N)c(=O)n3CCN3CCOCC3)c(=O)n2c1	-4%	-122*	-1%	15%	nt	?
CN(C)c1ccc(/C=C/C(=O)c2cccnc2)cc1	6%	nt	-3%[10 µM]	10%[9.22 µM]	nt	nt
SMILES	CBFb RUNX1 block	PNC assembly inh	HTT cytoprotect	HTT aggregate	HPGD block	ALDH1A1 inh
C/C(=N\NC(=O)c1ccoc1C)c1cccnc1	2%	-89*	6%[10 µM]	-11%	-7%	4%
CSc1ncc(Cl)c(C(=O)C(C#N)c2nc3c(C)cc(C)cc3c(=O)[nH]2)n1 (stereo not drawn)	-5%	-95*	-16%[10 µM]	-19%	25µM*	-10%
CN1C(=O)/C(=C/c2ccccc2OCc2ccccc2)NC1=S	5%	?	22%[10 µM]	10%	11µM*	?
Nc1nc(SCc2ccc(Cl)cc2Cl)nc2nc3c(cc12)CCCC3	3%	-83*	nt	-19%	-28%	3%
COC(=O)[C@@]1(Cc2ccc(OC)cc2)[C@H]2c3cc(C(=O)N4CCCC4)n(CCc4c[nH]c5cc(F)ccc45)c3C[C@H]2CN1C(=O)c1ccccc1	-20%	nt	-33%	nt	-8%	-15%
CCc1c(C)nc2ncnn2c1Nc1ccc(C(C)=O)cc1	-3%	-111*	3%	7%	-20%	2%
CN(C)c1ccc(-c2cncnc2N(C)Cc2ccco2)cc1	nt	nt	-45%	nt	nt	?
OCc1cc2c(cn1)[nH]c1ccccc12	-2%	nt	-12%	nt	nt	?
Cn1c(SCC(=O)c2ccc3c(c2)OCCO3)nnc1C(F)(F)F	-4%	nt	-2%[10 µM]	-10%[9.22 µM]	nt	22µM*
CCC(=O)c1ccc(OCC(O)Cn2nnc3ccccc32)cc1 (stereo not drawn)	1%	nt	-36%	-9%	nt	1%
Cc1ccc(CNc2ccc(N3CCOCC3)cc2)s1	-16%	13	-51%	-20%	-4%	?
